The record followed here is PubChem BioAssay AID1626 (SRMLSC, 2009).

Molecules are shown by their SMILES. Out of some 220,000 compounds screened, about 2,000 (0.91%) were called active. Roughly 2% stayed inconclusive and do not appear here. No stated cut-off is given here; in the data, inconclusive means inhibition above about 80% without an active follow-up result; inactive means below that; test concentration not stated here. Not all results are given here. Potency and affinity values are given separately.

This assay in a line: M. tuberculosis H37Rv growth inhibitors, H37Rv strain (AID 1626).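 Further: bacteria incubated seven days before Alamar blue readout; 0% = bacteria only wells and 100% = bacteria with antibiotic wells.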 The settings on record: active compounds read high, concentration not given here.
For the compound `CC(C)CC(c1nnnn1CC1CCCO1)N1CCN(Cc2ccc3c(c2)OCO3)CC1` (stereo unspecified), the inhibition – broadly, the change of the read-out against control, counted positive when it falls – was 0.16% (inactive).
For `CCN1C/C(=C/c2sccc2C)c2nc3ccccc3c(C(=O)O)c2C1` the value was -0.78% (inactive); for `Nc1nnnn1CC(=O)N/N=C/c1cc([N+](=O)[O-])ccc1Cl`, -0.24% (inactive); for `Cc1ccc(C(=O)COC(=O)CN2C(=O)C3C4CCC(C4)C3C2=O)cc1[N+](=O)[O-]` (stereo unspecified), 19.5% (inactive).
The same measure for `Cc1ccc(CNC(=O)c2ccc(Cn3nc(C)c(Cl)c3C)o2)cc1`: 2.97% (inactive).
Turning to `COc1ccc(NC(=O)CCN2CCOCC2)c(OC)c1`, the inhibition is -3.47% (inactive).
The same measure for `COc1ccc(-c2nc3ccccc3c(=O)n2CCOc2ccccc2C)cc1`: 0.63% (inactive); for `CC(C)c1cc(C(=O)O)c2ccccc2n1`: -2.96% (inactive).
Take `Brc1ccc(-c2cn3c(n2)CCc2ccc4cccnc4c2-3)cc1`: the inhibition is -2.02% (inactive).
The same measure for `COc1ccc(-n2c(-c3ccc(Br)cc3)c[n+]3c2CCC3)cc1`: 2.38% (inactive).
As to `COc1cc(/C=N/NC(=O)COc2cc(C)cc(C)c2)ccc1OS(=O)(=O)c1ccc(C)cc1`, the inhibition is 10.7% (inactive).
For the compound `CCc1ccc(CN(C)CC(=O)Nc2ccc3c(c2)CCC3)cc1`, the inhibition is 48% (inactive).
For `COc1ccc(CC(=O)Nc2ccc3c(c2)CCC3)cc1` the value was 9.72% (inactive); for `COc1cccc(NC(=O)COc2ccc3c(c2)CCC3)c1`, 74.3% (inactive).
The same measure for `CC(=O)Nc1ccc(NC(=O)COc2ccc3c(c2)CCC3)cc1`: 10.5% (inactive); for `Cc1cc(C(=O)Cn2nc(C(=O)O)c3ccccc3c2=O)c(C)n1CCc1ccc(F)cc1`: 3.54% (inactive); for `CC(C)OCCCNC(=O)Nc1cccc2ccccc12`: -3.82% (inactive).
The same measure for `CCOC(=O)c1c(NC(=O)COc2cccc3c2CCN(C)C3=O)sc2c1CCC2`: 31.8% (inactive); for `C/C(N)=C(/C#N)C(=O)COC(=O)c1ccccc1Oc1ccccc1`: -2.05% (inactive).
For `O=C(Nc1ccc(N2CCN(C(=O)c3ccccc3)CC2)cc1)c1cc2ccccc2o1`, the inhibition is 9.58% (inactive).
`O=C(Nc1ccc(N2CCN(C(=O)c3ccco3)CC2)cc1)c1ccco1`: the inhibition was -0.76% (inactive).
The same measure for `O=C(Nc1ccc(N2CCN(C(=O)c3ccco3)CC2)cc1)c1ccccc1`: 7.16% (inactive); for `O=C(Nc1ccc(N2CCN(C(=O)c3ccc(Cl)cc3)CC2)cc1)c1ccc2c(c1)OCCO2`: -4.15% (inactive); for `O=C(Nc1ccc(N2CCN(C(=O)c3ccc(Cl)cc3)CC2)cc1)c1cc2ccccc2o1`: -12.4% (inactive).
Take `O=C(Nc1ccc(N2CCN(C(=O)c3ccccc3)CC2)cc1)c1ccc(Br)o1`: the inhibition is 19.7% (inactive).
As for `Cc1ccc(-c2nn(-c3ccccc3)cc2/C=C/C(=O)OCC(=O)NC2CC2)o1`, the inhibition was 6.54% (inactive).
In the case of `Cc1cc(C)n(-c2ccc(C(=O)Nc3cccnc3Cl)cc2)n1`, the inhibition is -2.86% (inactive).
On to `CS(=O)(=O)N1CCc2cc(NC(=O)c3ccc(Cl)cc3Cl)ccc21`, for which the inhibition is -3.19% (inactive).
For `COc1ccc(/C=N/NC(=O)C2C3CCCCC32)cc1OC` (stereo unspecified) the value was 1.66% (inactive).
For `CCOc1ccc(Br)cc1S(=O)(=O)Nc1ccc(C(=O)Nc2ccc(C)cc2)cc1` the value was 1.51% (inactive); for `CN1C(C(=O)NCC2CC2)CC2Cn3c(nc4cc5ccccc5cc43)C21` (stereo unspecified), -9.29% (inactive); for `N#CC(Nc1ccccc1)c1ccccc1OCc1ccccc1` (stereo unspecified), 5.52% (inactive).
Take `COc1ccccc1NC(C#N)c1ccccc1OCc1ccccc1` (stereo unspecified): the inhibition is 5.14% (inactive).
With `CC(=O)n1c2ccccc2c2c1c1ccccc1n2C`, the inhibition is 6.42% (inactive).
The same measure for `CC(C)OC(=O)CC1C(=O)NCCN1C(=S)NC(=O)c1ccccc1` (stereo unspecified): 3.87% (inactive).
For `Cc1ccc(C)n1-c1ccc(N2CCOCC2)c(Br)c1`, the inhibition was 4.43% (inactive).
For `COC(=O)c1ccc(C(=O)OC)c(NC(=O)CN2CCN(c3ccccc3OC)CC2)c1` the value was 72.2% (inactive); for `COC(=O)c1ccc(C(=O)OC)c(NC(=O)CN2CCN(c3ccc(OC)cc3)CC2)c1`, 13.8% (inactive); for `O=C1OCc2cc(N=Nc3c(O)[nH]c(=O)[nH]c3=O)ccc21`, -9.19% (inactive).
On to `COc1c(/C=N/NS(=O)(=O)c2ccc(C)cc2)c(CCN(C)C(C)=O)cc2c1OCO2`, for which the inhibition was -0.76% (inactive).
For `CCn1c(SCC(=O)c2cccs2)nnc1-c1ccco1` the value was -18.1% (inactive).
For `Cc1cccc(Nc2nc(N)c([N+](=O)[O-])c(NCc3ccco3)n2)c1`, the inhibition was 22.5% (inactive).
The same measure for `Nc1nc(Nc2ccc(Cl)cc2)nc(NCc2ccco2)c1[N+](=O)[O-]`: 18.8% (inactive); for `Cc1nn(C)c2c(=O)c(=O)c2n(C)[nH]1`: -3.16% (inactive).
The same measure for `CC(C)CCNC(=O)c1onc(CSc2ccccc2)c1C(=O)NCCC(C)C`: 19% (inactive).
The same measure for `CCn1c(COc2ccc(C)cc2)nnc1SCC(=O)NNC(=O)c1ccc(OC)cc1`: 4.68% (inactive); for `S=c1[nH]nc(-c2cccnc2)n1/N=C/c1ccccc1`: -12.5% (inactive).
As to `CCN1CCN(Cc2ccc(NC(=O)c3cc(NC(=O)c4ccno4)cc(OC)c3)cc2C(F)(F)F)CC1`, the inhibition is 14.6% (inactive).
The same measure for `CCN1CCN(Cc2ccc(NC(=O)c3cc(NC(=O)N4CCNC4=O)cc(OC)c3)cc2C(F)(F)F)CC1`: -1.27% (inactive); for `CCN1CCN(Cc2ccc(NC(=O)c3cc(NC(=O)c4ccc5n[nH]nc5c4)cc(OC)c3)cc2C(F)(F)F)CC1`: -1.88% (inactive).
For `CCN1CCN(Cc2ccc(NC(=O)c3ccc(C)c(NC(=O)c4ccc5n[nH]nc5c4)c3)cc2C(F)(F)F)CC1` the value was -11% (inactive).
Turning to `CCN1CCN(Cc2ccc(NC(=O)c3ccc(C)c(NC(=O)c4ccnnc4)c3)cc2C(F)(F)F)CC1`, the inhibition was -3.04% (inactive).
For `CCN1CCN(Cc2ccc(NC(=O)c3cc(NC(=O)c4nccnc4N)cc(OC)c3)cc2C(F)(F)F)CC1` the value was 6.4% (inactive).
With `Cc1cc(C)cc(NC(=O)CN2C(=O)NC(C)(c3ccccc3)C2=O)c1` (stereo unspecified), the inhibition was 1.34% (inactive).
The same measure for `COc1ccc(-c2nn(-c3ccccc3)cc2/C=C2/SC(=S)N(Cc3ccco3)C2=O)c(C)c1`: -0.21% (inactive).
The same measure for `Cc1sc(NC(=O)c2ccccc2F)c(CN2CCCCC2)c1C`: 7.51% (inactive).
